Screening results deposited in PubChem BioAssay by National Center for Advancing Translational Sciences (NCATS).
Only some compounds are listed: those with a hit (about 8.7% of all), similar ones and a draw of the others.
Pf growth 48h: P. falciparum growth inhibition at 48 hours (one generation); hit rate 5.9% among 310,000; Potency, µM (titrated, usually from 28.7 µM), for the others: at the top dose activity change, negative = inhibition, most hits filed as inhibitors; P. falciparum luciferase growth in erythrocytes, 48 h
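Growth was read as firefly luciferase luminescence after a 48 h, 37 C, 5% CO2 exposure of compounds to reporter-bearing P. falciparum cultures (0.1% parasitemia, 2% hematocrit final) in Albumax-supplemented RPMI 1640.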
VACV mCherry inh: vaccinia inhibition (mCherry reporter). Potency, µM (highest dose often 36.5 µM), for the others: top-dose activity change, negative = inhibition, actives largely listed as inhibitors. hit rate 0.63% among 310,000. AID 720579. Vaccinia virus mCherry reporter infection, fluorescence; calls by dose curve; tested in A549 cells; further: nearly all actives have a fitted effect of over 35% in size
Vaccinia Venus: inhibitors of vaccinia virus (Venus reporter); Vaccinia virus Venus reporter expression, fluorescence; AID 720580; Potency, µM (titrated, usually from 36.5 µM), for inactives: at the highest dose activity change, negative = inhibition, actives largely listed as inhibitors; hit rate 0.46% among 330,000; calls by dose curve; tested in A549 cells; further: nearly all actives have a fitted effect of over 30% in size
Pf growth 96h: inhibits malaria parasite growth, 96 h; AID 504834; Potency, µM (highest dose often 28.7 µM), for inactives: at the highest dose activity change, negative = inhibition, usual class: inhibitors; hit rate 6.9% among 320,000; P. falciparum luciferase reporter growth, 96 h
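96 h incubation, 37 C, 5% CO2, of luciferase-reporter P. falciparum-infected RBCs (2% hematocrit, 0.05% parasitemia final) with test compounds; endpoint luminescence.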
AMA1 RON2 block: disrupts binding of P. falciparum AMA1 to RON2 | AlphaScreen AMA1-biotinylated RON2 peptide binding | Potency, µM (top dose mostly 58.2 µM), inactives show at the top dose activity change, negative = inhibition, actives largely listed as inhibitors | hit rate 0.2% among 360,000;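 further: 0% = vehicle wells and -100% = peptide control; nearly all actives have a fitted effect of over 45% in size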
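AMA1 (3D7) with his tag at 25 nM final met compounds first, then biotinylated RON2 peptide at 25 nM; detection used donor plus acceptor beads, 10 µg/mL apiece, read by AlphaScreen after 30 min at room temperature.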
An asterisk follows results filed as active; i = inactive; ? = inconclusive; . = no result given; [ ] = dose if it differs, or a comment. Unless noted, the call rests on the fitted dose curve; in most records, active means well fitted curve in the direction sought with a large enough effect; inconclusive means small, poorly fitted or top-dose-only effect, or another doubt; inactive means no such curve, though single readings can be large; an effect the other way counts as inactive or inconclusive. Unless noted, on the % scale 0 is the no-effect control and ±100 the full control effect; potency means the concentration at half of the fitted maximal effect.

SMILES | Pf growth 48h | VACV mCherry inh | Vaccinia Venus | Pf growth 96h | AMA1 RON2 block
O=C(Nc1ccc(OC(F)(F)F)cc1)c1ccccc1-n1cnnn1 | . | . | . | . | 8.4%
Cc1ccc(Cl)cc1NC(=S)N(Cc1ccco1)C(C)c1cccs1 (stereo not given) | 14.7µM* | ? | -18.1% | ? | -1.1%
CC(=O)O[C@H]1C[C@H](O[C@H]2[C@@H](O)C[C@H](O[C@H]3[C@@H](O)C[C@H](O[C@H]4CC[C@@]5(C)[C@H](CC[C@@H]6[C@@H]5C[C@@H](O)[C@]5(C)[C@@H](C7=CC(=O)OC7)CC[C@]65O)C4)O[C@@H]3C)O[C@@H]2C)O[C@H](C)[C@H]1O[C@@H]1O[C@H](CO)[C@@H](O)[C@H](O)[C@H]1O | . | ? | 2.51µM* | . | .
CC1Oc2ccccc2N(CC(=O)NCc2ccc3c(c2)OCO3)C1=O (stereo not given) | 34.6% | 5.3% | 0.1% | 11.7µM* | 0.1%
c1ccc(CSCc2cn3ccsc3n2)cc1 | 63.9% | . | -16.4% | . | -10.9%
COC(=O)C1=NNC2C(=O)N(C3CCCCC3)C(=O)C12 (stereo not given) | 15.2% | -16.4% | -3.0% | 3.29µM* | -3.6%
O=C1C=C(c2cc(F)ccc2F)C[C@@H](c2ccc(Cl)cc2)C1 | 3.7µM* | ? | -17.2% | ? | -2.4%
COc1cccc(NC(=O)C(Sc2nnc(Nc3ccccc3C)s2)c2ccccc2)c1 (stereo not given) | ? | ? | ? | 6.57µM* | -6.5%[11.6 µM]
C=CC[C@H](CC(=O)N[C@H](CO)Cc1ccccc1)C(=O)N[C@@H](COC(=O)[C@@H](CC=C)CC(=O)OC(C)(C)C)Cc1c[nH]c2ccccc12 | . | ? | ? | . | -4.8%
COC(=O)C1=C(c2ccccc2OCc2ccccc2)C[C@@H]2CC[C@H]1N2C | . | ? | -13.3% | . | 0.0%
O=C(CCNS(=O)(=O)c1ccccc1F)N1CCN(C(c2ccccc2)c2ccccc2)CC1 | 13.1µM* | -23.0% | ? | ? | 7.2%
O=C(CCCn1c(=O)c2ccccc2n(Cc2cccc(F)c2)c1=O)NC1CCN(Cc2ccccc2)CC1 | 6.57µM* | . | . | ? | .
O=C(NCc1ccc2c(c1)CCN2C(=O)c1ccncc1)c1ccc(Cl)cc1 | . | -11.5% | -2.5% | . | .
COc1cc(OC)cc(-c2c(C#Cc3ccsc3)c3cc(-c4ccc5cc[nH]c5c4)ccc3n2C)c1 | ? | ? | -0.7% | 1.85µM* | -1.1%
CCC(C)C(=O)Nc1nc(C)c(-c2csc(Nc3ccccc3OC)n2)s1 (stereo not given) | 9.28µM* | ? | ? | 11.7µM* | -5.3%
CCN(CC)CCCNC(=O)Cn1nc(N2CCN(c3ccccc3OC)CC2)ccc1=O | . | 0.4% | 2.6% | . | .
COc1ccc(C(=O)NCc2ccc3c(c2)CCN3C(=O)c2cccc(C)c2)cc1OC | . | -11.2% | -6.9% | . | .
c1ccc2c(N3CCNCC3)nsc2c1 | 13.1µM* | 0.6% | -3.2% | -22.9% | -15.2%
O=C(O)c1ccc(-c2ccc(/C=C3\NC(=O)N(Cc4ccc(Cl)cc4)C3=O)o2)cc1Cl | 14.7µM* | -5.9% | -11.6% | -4.1% | -19.7%
CCC(C)N(C(=O)COc1ccccc1C(=O)NCc1ccccc1)C1CCS(=O)(=O)C1 (stereo not given) | ? | -17.2% | -4.3% | 9.28µM* | 3.4%
CCCCOc1ccc(-c2nc(=S)[nH][nH]2)cc1 | . | . | . | 11.7µM* | 74.3%
COc1ccc(OC)c(NC(=O)CSc2n[nH]c(-c3ccccc3Cl)n2)c1 | . | -10.3% | -3.7% | . | .
CC(C)CNC(=S)N1CCC(Cc2ccccc2)CC1 | ? | ? | -17.5% | 14.7µM* | 8.5%
CC(C)(C)c1ccc(C(=O)CCCN2CCC(OC(c3ccccc3)c3ccccc3)CC2)cc1 | 9.53µM* | . | . | 7.57µM* | .
CCNC(=O)C1Cc2ccccc2CN1S(=O)(=O)c1ccc(F)cc1 (stereo not given) | 0.828µM* | . | . | 24.8% | 2.8%
SMILES | Pf growth 48h | VACV mCherry inh | Vaccinia Venus | Pf growth 96h | AMA1 RON2 block
O=C1CN=C(c2ccccc2)c2oc3ccc(Br)cc3c2N1 | 2.5% | . | . | 10.1% | -12.9%
Cc1ccc(NC2=C/C(=N\S(=O)(=O)c3cccs3)c3ccccc3C2=O)c(C)c1 | 0.0928µM* | 10µM* | 6.31µM* | 0.0329µM* | 4.47µM*
Cn1c(=O)n(CCCOc2ccc(Br)cc2)c2ccccc21 | -23.4% | . | -29.5% | . | 9.0%
COc1ccc(O[C@H]2C=C[C@@H](c3ccccc3)O[C@@H]2COC(=O)CCC(C)=NO[C@@H]2O[C@H](COC(C)=O)[C@@H](OC(C)=O)[C@H](OC(C)=O)[C@H]2OC(C)=O)cc1 | -4.7% | . | . | ? | .
CCn1c(N)c(C(=O)NCCOC)sc1=S | . | -17.3% | -10.1% | -3.6% | 0.0%
S=C(NCc1ccco1)N1CCN(C/C=C/c2ccccc2)CC1 | -21.1% | -11.3% | -12.8% | 19.0% | -17.0%
O=C(Cc1csc(-c2ccc(F)cc2)n1)Nc1cccc(S(=O)(=O)NC2=NCCC2)c1 | -28.7% | . | . | 6.57µM* | 10.3%
CCOC(=O)CN(Cc1ccccc1)C(C(=O)NC1CCCCC1)c1ccc(C)cc1 (stereo not given) | . | -10.8% | -12.4% | . | .
CCCn1c(=N)c(C(=O)NC2CCCC2)cc2c(=O)n3cccc(C)c3nc21 | 1.85µM* | 4.7% | -2.4% | ? | -1.0%
C=C(C)CSc1nnc([C@H](CCSC)NC(=O)OC(C)(C)C)o1 | . | . | -10.2% | 10.4µM* | 0.5%
COc1ccc(-c2nc3ccccc3n3c(-c4ccc(OC)cc4)c4c(=O)n(C)c(=O)n(C)c4c23)cc1 | . | -22.6% | -13.7% | . | .
COc1ccc(-c2nc(S(=O)(=O)c3ccccc3)c(N3CCC(C)CC3)o2)cc1 | . | -15.6% | 2.0% | . | .
N#Cc1cccc(NC(=O)CCNS(=O)(=O)c2ccc3c(c2)CCN3C(=O)C2CC2)c1 | . | i | -6.0% | . | .
Cc1ccc(C(=O)N2CCc3cc(CNC(=O)COc4ccccc4)ccc32)cc1 | . | i | ? | . | .
CC(C)Cn1c(SCC(=O)N2CC(=O)Nc3ccccc32)nc2ccccc21 | ? | -5.4% | -17.7% | ? | 4.3%
CCc1nc2cc(C(=O)N(C)CC3COCCO3)cc(NC(=O)c3ccccc3OC)c2n1C (stereo not given) | . | -12.1% | -5.0% | . | .
COCCCNC(=O)Nc1cc(C(=O)NCc2ccc(OC)cc2)ccc1N1CCCC1 | . | -4.9% | -1.8% | . | .
O=C(NC(=O)c1ccc(F)cc1F)Nc1ccc(Cl)cc1 | 5.22µM* | i | -3.6% | 164.7% | -5.7%
CC(C)CN(CCCNC(=O)Cn1ncc2c3ccccc3n(C)c2c1=O)CC(C)C | . | -9.6% | -5.5% | . | .
COc1ccc(C)cc1NC(=O)CNc1ccccc1CN(C)C1CCCCC1 | 14.7µM* | -29.2% | -20.9% | 4.65µM* | -9.2%
CCc1ccc(N(CC(=O)Nc2ccc(NC(C)=O)cc2)S(=O)(=O)c2ccccc2)cc1 | 13.1µM* | -26.1% | -27.4% | ? | 15.0%
COC(=O)c1ccc(Cl)cc1NC(=O)NC(C)c1c(-n2cccc2)sc(C)c1C (stereo not given) | . | -0.7% | -8.7% | . | .
Nc1c2c3c(sc2nc(=O)n1N)CCCC3 | 7.6% | . | . | 6.57µM* | 6.0%
COc1ccccc1NC(=O)CCc1nnc2ccc(N3CCCCC3)nn12 | -26.6% | -25.4% | -16.7% | 4.15µM* | 13.6%
COc1ccc(CCNC(=O)c2cc3c(=O)n4cccc(C)c4nc3n(Cc3ccco3)c2=N)cc1OC | 13.1µM* | i | -8.3% | 1.65µM* | 2.1%
Nc1ncnc2c1ncn2[C@@H]1O[C@H](CO)C[C@H]1O | . | -14.7% | -9.7% | . | 8.7%
CCOC(=O)C(Cc1ccccc1)NC(=O)CCc1c(C)nc2ncnn2c1C (stereo not given) | 1.5% | . | . | 22.0% | -8.6%
